Source: PubChem BioAssay
Only some compounds are listed: those with a hit (about 4.6% of all), similar ones and a draw of the others.
D1 ag – agonists of human D1 dopamine receptor; P21728; HEK293 T-REx D1 cells, calcium flux, agonist mode; activation, % at 2 µM; 1% of 360,000 active; AID 504660; note: 0% is about no effect
Target sequence (P21728 whole entry, looked up): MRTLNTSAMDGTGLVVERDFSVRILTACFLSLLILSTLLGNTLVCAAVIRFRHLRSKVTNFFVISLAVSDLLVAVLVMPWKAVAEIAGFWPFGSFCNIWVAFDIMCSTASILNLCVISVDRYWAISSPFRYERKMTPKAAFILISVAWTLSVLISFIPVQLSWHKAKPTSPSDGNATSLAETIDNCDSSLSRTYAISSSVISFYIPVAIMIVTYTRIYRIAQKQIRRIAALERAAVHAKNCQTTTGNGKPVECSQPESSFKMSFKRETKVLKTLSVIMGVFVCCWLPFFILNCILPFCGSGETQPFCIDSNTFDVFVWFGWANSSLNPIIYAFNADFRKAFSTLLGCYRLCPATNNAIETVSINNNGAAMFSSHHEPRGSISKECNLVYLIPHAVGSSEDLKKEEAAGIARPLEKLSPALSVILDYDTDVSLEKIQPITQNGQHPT
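Agonism was scored from calcium flux recorded over 180 s (1 read/s) after pintool compound addition, following a 10-cycle baseline. Cells were inducible force-coupled HEK293 TREx D1, plated overnight at 30 C and loaded with no-wash calcium dye.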
TRHR PAM – TRH receptor (human) allosteric enhancement. P34981. TRHR cells, fluo-8 calcium fluorescence, EC20 TRH enhancement. enhancement, % at 2 µM. 0.66% of 360,000 active; in the data active = enhancement above about 30%; note: 0% is about no effect
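Enhancer read-out: after compound pinning and an initial kinetic agonist-mode read, an EC20 of TRH (10 nM final) was injected and fluo-8 calcium signal (Ex 480/Em 530) followed at 1 s/cycle for 100 cycles in TRHR-expressing cells.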
D1 antag – human D1 dopamine receptor antagonism. HEK293 TREx D1 cells, calcium flux, dopamine EC80; active compounds read low. activity change, negative = inhibition, % at 10 µM. 3.2% of 360,000 active; in the data active = activity change below about -30%; note: % is set by controls: 0 for no effect and ±100 for the full control effect
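HEK293 T-REx cells expressing inducible, force-coupled D1 receptor; no-wash Ca dye, 30–90 min RT. Cmpd → 180 s read at 1 Hz → EC80 DA → 180 s read.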
TRHR ag – agonists of human TRH receptor; 0.18% of 360,000 active; activation, % at 2 µM; TRHR cells, calcium flux fluo-8, FDSS agonist mode; P34981; AID 493084; note: 0% is about no effect
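Fluo-8-loaded TRHR cells; 10 s baseline, compound added, kinetic Ca2+ fluorescence read 1/s, agonist mode.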
D1 potentiator – potentiators of human D1 dopamine receptor. AID 504651. HEK293 TREx D1 cells, calcium flux, dopamine EC20 potentiation. 0.036% of 360,000 active. potentiation, % at 10 µM; in the data active = potentiation above about 30%; note: 0% is about no effect
* = called active by the depositor; x = no result given; ! = not confirmed by another sample. Cut-off read from the data, not from the text of the source, unless noted: active = activation above about 30%; inactive = the rest.

SMILES | D1 ag | TRHR PAM | D1 antag | TRHR ag | D1 potentiator
COc1ccc(CCNC(=O)c2cc(S(=O)(=O)N(C)c3ccccc3)ccc2Cl)cc1 | 12.0 | -9.5 | -56.1* | 0.7 | -3.6
CC1(C(=O)NC(=S)NNC(=O)c2ccncc2)CCCCC1 | 43.3* | -2.2 | -18.4 | 12.3 | -2.1
CCN(CC)C(=O)Cn1cc(C(=O)C(=O)N(C)C2CCN(C)CC2)c2ccccc21 | 2.3 | 14.9 | -5.6 | 0.3 | 1.3
COc1ccc(-c2cc(C(=O)N3CCOCC3)no2)cc1OC | 3.1 | -9.9 | -32.4* | -0.5 | -10.8
COc1ccccc1NC(=O)c1ccc2ccccc2c1 | 11.1 | -1.2 | -4.4 | 1.0 | 0.8
COc1ccccc1CNC(=O)C1CCN(S(=O)(=O)N2CCCCC2)CC1 | 0.5 | -2.5 | 6.7 | 0.2 | -3.7
Cc1cc(C)c(C#N)c(SCC2COc3ccccc3O2)n1 (stereo unspecified) | 37.6* | 2.1 | -5.1 | -0.8 | 1.3
Cc1ccc2nc3sc(C(=O)N4CCCc5ccccc54)c(N)c3cc2c1 | 36.4* | -4.6 | 9.4 | 9.0 | -1.1
Cc1ccc2oc(=O)n(CC(=O)OCCC(C)C)c2c1 | 1.9 | 35.2* | -3.8 | -0.6 | -5.3
O=S(=O)(c1ccc(Oc2ccc(F)c(Cl)c2)nc1)N1CCOCC1 | 6.7 | 4.8 | -0.7 | -0.2 | -3.5
Cc1ccc2c(CNC3CCC(C)CC3)c(C(=O)O)n(Cc3cccc(F)c3)c2c1 (stereo unspecified) | -0.6 | 3.3 | 16.5 | -0.6 | 4.4
CC(C)n1cnc2c(N(C)c3ccccc3)nc(N(CCN(C)C)Cc3ccccc3)nc21 | 28.1 | -5.9 | -104.0* | 4.0 | 0.5
O=C(N/N=C/c1ccc(O)cc1)c1csc2ccccc12 | 1.1 | -6.2 | -57.1* | -0.4 | -2.0
Cc1ccc(S(=O)(=O)c2c(Nc3cc(F)ccc3F)sc(C(=O)c3ccc(F)cc3)c2N)cc1 | 57.4* | -8.5 | -69.0* | 6.5 | 3.8
COc1cc(/C=C2\SC(=S)N(NC(=O)c3ccccc3O)C2=O)ccc1O | 90.1* | 9.6 | -1.3 | -0.6 | -4.8
CCCn1c(=O)c(C(=O)Nc2ncccc2C)c(O)c2ccccc21 | 48.5* | -4.7 | -15.6 | 5.4 | 0.2
COc1ccc(CCC(C)NC2C3CC4CC(C3)CC2C4)cc1 (stereo unspecified) | 10.3 | 6.2 | -71.2* | 1.0 | 0.0
N#C/C(=C\c1ccc(-c2ccccc2C(=O)O)o1)c1nc2ccccc2[nH]1 | 38.2* | 0.3 | -2.9 | 46.0*! | -0.8
CC(=O)c1cccc(NC(=O)CCc2c(C)nc3nc(CN)nn3c2C)c1 | -0.9 | -1.4 | -5.8 | 1.1 | -1.8
Cc1ccc(C(=O)Nc2ccc(SC(F)F)cc2)s1 | 8.7 | -3.3 | -33.8* | 0.8 | -5.1
CCCCCCCCOC(=O)C[N+](C)(C)C/C=C(/C)Cl | 0.6 | -6.1 | 9.0 | 0.5 | -5.5
CCCC1=NN2C(=N)/C(=C\c3ccc(SCc4ccco4)o3)C(=O)N=C2S1 | 63.0* | -8.3 | 3.0 | 16.9 | -2.5
CCCCCSc1nnc2c(n1)[nH]c1c(C)cccc12 | 5.3 | -6.0 | -30.2* | -0.9 | 0.8
CCOC(=O)c1c(C)n(-c2ccccc2)c2ccc(OC(=O)c3ccccc3NC(=O)C(C)(C)C)cc12 | -1.9 | -2.3 | 11.7 | -0.6 | 0.2
CC(C)[C@H](NC(=O)N1CCn2c1nc1ccccc12)C(=O)N[C@@H](C(=O)O)c1ccccc1 | 1.8 | -2.7 | 0.9 | 0.1 | 15.2
SMILES | D1 ag | TRHR PAM | D1 antag | TRHR ag | D1 potentiator
Cc1ccc(C(=O)c2cn(Cc3cccc(Cl)c3)c3nc(C)ccc3c2=O)cc1 | 1.0 | 4.1 | 11.0 | -0.4 | 1.9
Cc1ccc(C(=O)COC(=O)c2cc(-c3ccc(Cl)cc3)nc3ccccc23)cc1 | 1.3 | -1.3 | -7.9 | 0.9 | -1.9
COc1ccc(C(=O)Nc2nc3ccc(S(=O)(=O)N4CCCC4)cc3s2)cc1 | 1.5 | 2.4 | -32.3* | 0.1 | 1.3
COc1ccc(Nc2ncc3c(n2)CCN(Cc2cccc(F)c2F)C3)c(OC)c1 | -1.3 | 3.8 | -15.0 | -0.4 | 0.1
CN1CCN(CCOc2ccc(-c3ccccc3)cc2)CC1 | 18.9 | 23.7 | -4.8 | 0.7 | -5.9
O=C(CSc1nnnn1C1CC1)N1CCN(Cc2ccccc2F)CC1 | 1.8 | -4.7 | -34.4* | 0.0 | 1.2
Cc1ccc(Cn2cnc3sc4c(c3c2=O)CCC4)c(C)c1 | -0.7 | 0.2 | 8.3 | -0.1 | 38.0*
CCOc1ccccc1NC(=O)C1CCCN1S(=O)(=O)c1ccc2nc(-c3ccccc3)[nH]c2c1 (stereo unspecified) | 2.0 | 3.6 | 12.6 | 0.2 | 1.8
Cc1cccn2c(=O)cc(COc3ccc(NC(=O)C(C)Oc4ccccc4)cc3)nc12 (stereo unspecified) | 1.1 | 3.6 | -49.3* | -0.5 | -3.2
C#CCOCCOCCOCCNc1nc(N2CCN(C(=O)CCCCCCCCCCNC(=O)[C@@H](CCSC)n3cc(CCO)nn3)CC2)nc(N2CCN(C(=O)CCCCCCCCCCNC(=O)[C@H](CCC(=O)O)n3cc(CCCCCN)nn3)CC2)n1 | 27.4 | -2.2 | -8.9 | 0.6 | -8.0
Cc1ccc(NC(=O)CSCC(=O)Nc2cc(C(F)(F)F)ccc2N2CCOCC2)cc1 | 0.8 | -1.3 | -34.1* | 0.0 | -2.4
O=C(COC(=O)c1ccccc1SCC(=O)N1CCCC1)Nc1ccccc1 | 9.2 | 2.0 | -24.8 | -0.9 | -2.1
CCOC(=O)c1[nH]c(C)c(CCC(=O)Nc2ccccc2C(=O)OC)c1C | 6.2 | -5.9 | -7.4 | -0.2 | -3.4
CCc1c(C2(O)CCCCC2)[nH]c2cc(C(F)(F)F)ccc12 | 31.6* | 22.0 | 12.0 | 1.3 | -0.2
O=C(/C=C/c1ccc(Cl)cc1)N1CCN(c2ncccn2)CC1 | 0.9 | 4.9 | -9.5 | 0.1 | -1.4
CCN1CCN(c2ccc(NC(=O)c3cccnc3)cc2Cl)CC1 | 1.0 | -0.7 | 6.8 | -0.6 | -5.8
O=C(O)c1ccccc1N/N=C/C1=C(N2CCOCC2)C(=C\c2ccccc2)/CC1 | 24.3 | -2.6 | -30.4* | 14.4 | -4.5
CC(=O)Nc1ccc(S(=O)(=O)NC2=NCN(CCO)CN2)cc1 | -0.4 | 2.2 | 3.6 | 1.7 | 2.5
C=C1CC2C(CCC3(C)C2CCC3(O)C(C)=O)C2(C)CCC(=O)C=C12 (stereo unspecified) | 3.8 | -8.2 | -51.4* | 0.2 | -1.6
c1cncc(-c2nn[nH]n2)c1 | 2.7 | 40.3* | -1.1 | 0.4 | 6.4
COc1ccc(-c2ccc3c(c2)S(=O)(=O)c2cccc(C(=O)NC[C@@H]4CCCO4)c2C3=O)cc1OC | -0.7 | 2.6 | -35.8* | -0.3 | -2.7
COc1cccc(N2CCN(Cc3nc4ccccc4c(=O)[nH]3)CC2)c1 | 2.3 | 2.1 | -61.8* | 0.2 | -1.9
CCOc1ccc(S(=O)(=O)n2nc(C)cc2C)c2ccccc12 | 5.5 | 35.1* | 16.7 | -1.5 | 2.8
CN1CCN(C(=O)c2ccc3c(c2)N(Cc2ccc(C(F)(F)F)cc2)C(=O)c2ccccc2S3)CC1 | 17.6 | -10.1 | 3.7 | 10.9 | 3.1
